Screens: PubChem BioAssay, National Center for Advancing Translational Sciences (NCATS)
A selection: hits, their analogues and other compounds. The true share with any hit is near 19%.
TDP1 cell CPT – DT40-hTDP1 cell growth loss with CPT | chicken DT40 Tdp1-/-;hTDP1 cells + 20 nM CPT, ATP luminescence, 48 h | Potency, µM (top dose mostly 46.2 µM), inactives show at the highest dose activity change, negative = growth inhibition, usual class: inhibitors | 420,000 tested, 12% active | AID 686979; further: potency means the concentration at half of the fitted maximal effect; nearly all actives have a fitted effect of over 55% in size
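Chicken DT40 Tdp1-/- cells complemented with human TDP1, 400 cells/well, exposed to compounds plus 20 nM camptothecin for at least 48 h at 37 C; viability read as ATP content by CellTiter-Glo luminescence.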
IL-1B inflam inh – inflammasome signaling inhibition, IL-1 beta readout. 360,000 tested, 4.7% active. THP-1 LPS/ATP IL-1B secretion, AlphaLISA, 16 h; hits give low values. activity change, % at 57.5 µM; in the data active means activity change below about -50%; inconclusive means mostly about -30% to -49%
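Secreted IL-1B measured by AlphaLISA bead assay after 16 h compound exposure of THP-1 cells; compounds (final up to 57.5 uM) added 1 h before LPS (250 ng/mL) and ATP (1.25 mM) stimulation; lower signal means less secretion.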
ELG1 DNA repair – ELG1-dependent DNA repair inhibition | HEK293T ELG1-luciferase reporter, luminescence, 16 h; DNA damage induced by 5-fluorouridine | Potency, µM (top dose mostly 46.1 µM), inactives show at the top dose activity change, negative = inhibition, usual class: inhibitors | 330,000 tested, 2.3% active; further: potency means the concentration at half of the fitted maximal effect; nearly all actives have a fitted effect of over 55% in size
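Cells (2,000 per well) received 5-fluorouridine plus test compound or DMSO and were incubated 16 hr at 37 °C, 5% CO2. Luciferase activity was read by luminescence 30 min after ONE-Glo addition; signal suppression marked inhibition of damage-induced ELG1 function.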
DT40 TDP1 no CPT – qHTS for Inhibitors of human tyrosyl-DNA phosphodiesterase 1 (TDP1): qHTS in cells in absence of CPT; 420,000 tested, 15% active; AID 686978, 2013; Potency, µM (top dose mostly 46.2 µM), for the others: at the top dose activity change, negative = growth inhibition, usual class: inhibitors; DT40 Tdp1-/- hTDP1 cells, no CPT, ATP luminescence, 48 h; further: potency means the concentration at half of the fitted maximal effect; nearly all actives have a fitted effect of over 55% in size
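Growth kinetics read by CellTiter-Glo luminescence after ≥48 hr at 37 °C. Cells: DT40 Tdp1-/- stably carrying human TDP1, 400 per well, compound exposure in the absence of CPT (DMSO vehicle).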
TDP1 inh – blocks human tyrosyl-DNA phosphodiesterase 1 | Q9NUW8 | recombinant TDP1, AlphaScreen DNA substrate cleavage | Potency, µM (series often up to 130 µM), without a hit: top-dose activity change, negative = inhibition, usual class: inhibitors | 350,000 tested, 0.28% active; further: potency means the concentration at half of the fitted maximal effect; nearly all actives have a fitted effect of over 40% in size
Target sequence (Q9NUW8 whole entry, looked up): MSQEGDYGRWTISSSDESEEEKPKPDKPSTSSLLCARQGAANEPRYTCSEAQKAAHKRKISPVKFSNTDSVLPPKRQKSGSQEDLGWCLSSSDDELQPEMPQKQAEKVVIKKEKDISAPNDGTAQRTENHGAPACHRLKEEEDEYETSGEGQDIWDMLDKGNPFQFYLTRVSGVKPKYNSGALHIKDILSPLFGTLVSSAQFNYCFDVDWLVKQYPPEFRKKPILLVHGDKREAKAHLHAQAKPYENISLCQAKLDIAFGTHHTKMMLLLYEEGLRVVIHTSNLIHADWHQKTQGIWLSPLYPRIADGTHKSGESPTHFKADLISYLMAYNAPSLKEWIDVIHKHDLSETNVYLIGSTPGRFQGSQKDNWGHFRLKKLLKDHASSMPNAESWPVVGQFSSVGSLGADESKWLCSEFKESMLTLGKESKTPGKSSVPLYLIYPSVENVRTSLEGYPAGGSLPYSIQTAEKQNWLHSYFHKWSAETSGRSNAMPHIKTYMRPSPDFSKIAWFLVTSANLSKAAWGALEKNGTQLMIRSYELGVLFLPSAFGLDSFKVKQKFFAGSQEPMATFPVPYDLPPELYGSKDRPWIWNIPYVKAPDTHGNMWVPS
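Here, a 5' biotin and 3' phosphotyrosine-FITC DNA oligonucleotide reports Tdp1 activity: intact substrate bridges AlphaScreen beads, while cleavage leaves a 3' phosphate and drops signal. All incubations at room temperature.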
Giardia killer – kills Giardia lamblia | 340,000 tested, 0.15% active | Giardia lamblia trophozoite viability | activity change, % at 7.66 µM, hits read low; in the data active means activity change below about -80%; inconclusive means between about -30% and that limit;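 further: parasites exposed to compound for two days anaerobically before the ATP read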
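Each well holds 100 Giardia trophozoites and compound. After two days (48 hrs) at 37 deg C in anaerobic conditions, ATP is quantified by luminescence.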
An asterisk follows results filed as active; [ ] = remark or other dose. Unless noted, the call rests on the fitted dose curve; in most records, active means well fitted curve in the direction sought with a large enough effect; inconclusive means small, poorly fitted or top-dose-only effect, or another doubt; inactive means no such curve, though single readings can be large; an effect the other way counts as inactive or inconclusive. On the % scale 0 is the no-effect control and ±100 the full control effect.

Results for COc1ccccc1NC(=O)c1c(C)oc2c1CCCC2 ?
TDP1 cell CPT: inconclusive; IL-1B inflam inh: 15; ELG1 DNA repair: 4%; DT40 TDP1 no CPT: inconclusive; TDP1 inh: 3%; Giardia killer: 10

How did CCOc1ccc(CNS(=O)(=O)c2c(C(=O)N3CCC(C)CC3)c(C)n(C)c2C)cc1OC do in these assays?
TDP1 cell CPT: 10%; DT40 TDP1 no CPT: -13%; TDP1 inh: 9%

How did O=C(c1c(F)c(F)c(F)c(F)c1F)N1CCN(c2cccc(C(F)(F)F)c2)CC1 do in these assays?
TDP1 cell CPT: inconclusive; IL-1B inflam inh: -4; ELG1 DNA repair: 1%; DT40 TDP1 no CPT: 18µM*; TDP1 inh: -5%; Giardia killer: 13

Results for COc1ccc(-n2cc(C(=O)NCc3ccccc3Cl)c3ccccc3c2=O)cc1 ?
TDP1 cell CPT: -15%; DT40 TDP1 no CPT: 1%; TDP1 inh: 1%

What do the screens show for `OC(CSc1ccccc1)CN1CCN(c2ccc(Cl)cc2)CC1` (stereo unspecified)?
TDP1 cell CPT: inconclusive; IL-1B inflam inh: inconclusive; DT40 TDP1 no CPT: 21µM*; Giardia killer: 17

Results for COc1ccc(NCC(O)COc2ccc(C(C)(C)C)cc2)cc1 (stereo unspecified) ?
TDP1 cell CPT: inconclusive; IL-1B inflam inh: -65*; ELG1 DNA repair: 7%; DT40 TDP1 no CPT: inconclusive; TDP1 inh: 5%; Giardia killer: -6

What do the screens show for `O=C(CN1CCN(c2ccc(O)cc2)CC1)NC(=O)NCc1ccco1`?
TDP1 cell CPT: 3%; IL-1B inflam inh: 37; ELG1 DNA repair: -2%; DT40 TDP1 no CPT: -24%; TDP1 inh: -5%; Giardia killer: -23

Results for O=C(NC1CCCCC1)C(c1ccccc1)n1c(=O)c(-c2ccco2)nc2ccccc21 (stereo unspecified) ?
TDP1 cell CPT: 18µM*; IL-1B inflam inh: 0; DT40 TDP1 no CPT: 21µM*

Results for CCOc1ccccc1NC(=O)C(NCC1(N2CCCCC2)CCCCC1)c1ccccc1 (stereo unspecified) ?
TDP1 cell CPT: inconclusive; IL-1B inflam inh: inconclusive; ELG1 DNA repair: inconclusive; DT40 TDP1 no CPT: 16µM*; TDP1 inh: 1%; Giardia killer: -4

Results for CCN(CCC(=O)Nc1cc([N+](=O)[O-])ccc1OC)Cc1ccccc1 ?
TDP1 cell CPT: inconclusive; IL-1B inflam inh: 7; ELG1 DNA repair: -14%; DT40 TDP1 no CPT: inconclusive; TDP1 inh: 4%; Giardia killer: -3

Results for O=C(NC1CCCCCC1)C1CCCN(c2ncccn2)C1 (stereo unspecified) ?
TDP1 cell CPT: -14%; IL-1B inflam inh: 11; ELG1 DNA repair: inconclusive; DT40 TDP1 no CPT: 0%; TDP1 inh: 8%; Giardia killer: -10

What do the screens show for `CCOC(=O)c1c(C)[nH]c(C)c1S(=O)(=O)N1CCCC(C(=O)Nc2ccc(OC)c(OC)c2)C1` (stereo unspecified)?
TDP1 cell CPT: -9%; DT40 TDP1 no CPT: -8%; TDP1 inh: -1%

Results for C=CCOc1ccc(/C=N/NC(=O)CN2CCCCC2)cc1OC ?
TDP1 cell CPT: -19%; IL-1B inflam inh: 10; ELG1 DNA repair: 1%; DT40 TDP1 no CPT: -9%; Giardia killer: -23

How did O=C(Nc1c[nH]c(=O)[nH]c1=O)c1ccc([N+](=O)[O-])cc1 do in these assays?
TDP1 cell CPT: -1%; IL-1B inflam inh: 15; ELG1 DNA repair: 6%; DT40 TDP1 no CPT: 11%; TDP1 inh: 3%; Giardia killer: -7

Results for O=C(Nc1ccccc1N1CCCC1)c1ccccc1Cl ?
TDP1 cell CPT: 11%; IL-1B inflam inh: -11; ELG1 DNA repair: 7%; DT40 TDP1 no CPT: inconclusive; TDP1 inh: 6%; Giardia killer: 12

How did COc1ccc(C)cc1NC(=O)Cn1c(=O)oc2ccccc21 do in these assays?
TDP1 cell CPT: 9.2µM*; IL-1B inflam inh: -4; ELG1 DNA repair: 2%; DT40 TDP1 no CPT: 2.1µM*; Giardia killer: 4

What do the screens show for `Cc1ccc(NC(=O)Nc2ccccc2C(N)=O)cc1`?
TDP1 cell CPT: inconclusive; IL-1B inflam inh: 0; ELG1 DNA repair: inconclusive; DT40 TDP1 no CPT: inconclusive; TDP1 inh: -3%; Giardia killer: -2

What do the screens show for `O=C(COc1ccc([N+](=O)[O-])cc1)Nc1ccc(N2CCN(C(=O)c3ccco3)CC2)cc1`?
TDP1 cell CPT: 9.2µM*; IL-1B inflam inh: -10; ELG1 DNA repair: 26%; DT40 TDP1 no CPT: 5.8µM*; TDP1 inh: 3%; Giardia killer: -6

How did COc1ccc(C2c3c(ncn(Cc4ccco4)c3=N)Oc3ccc4ccccc4c32)cc1 (stereo unspecified) do in these assays?
TDP1 cell CPT: inconclusive; IL-1B inflam inh: -77*; ELG1 DNA repair: -7%; DT40 TDP1 no CPT: 16µM*; TDP1 inh: -5%; Giardia killer: -16

How did CCCCOCCCN1CC(=O)N2[C@@H](Cc3c([nH]c4ccccc34)C2(C)C)C1=O do in these assays?
TDP1 cell CPT: inconclusive; IL-1B inflam inh: -17; ELG1 DNA repair: 13µM*; DT40 TDP1 no CPT: 18µM*; Giardia killer: 17

What do the screens show for `OCC1OC(/C=C\c2ccccc2)C=CC1Oc1ccc2c(c1)OCO2` (stereo unspecified)?
TDP1 inh: 11%[21 µM]

Results for COc1ccc(NC(=O)c2ccc3c(c2)c(C)c(C)n3Cc2ccc(F)cc2)cc1 ?
TDP1 cell CPT: 5.2µM*; DT40 TDP1 no CPT: 4.6µM*; TDP1 inh: 8%

Results for CCOC(=O)CC1CCCCN1Cc1cn[nH]c1-c1ccc(F)cc1F (stereo unspecified) ?
TDP1 cell CPT: -13%; IL-1B inflam inh: 16; ELG1 DNA repair: 7%; DT40 TDP1 no CPT: -20%; TDP1 inh: -4%; Giardia killer: 41
